± gives the standard deviation of the averaged measurements.
What was measured:
[1] = system: DLD1; experiment: cell viability (CellTiter-Glo) relative to plate median (fraction of plate median); higher = more viable cells; details: 5 µM; treatment time 24 h; reporter: 7TFP
Method in brief: (§1)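 Colorectal cancer cell lines stably carrying lentiviral TCF/Wnt firefly luciferase reporters (7TFP or TCF4/Wnt) were plated in 384-well plates and, 24 h later, given library compounds at a final 5 µM for 24 h. Firefly luciferase or CellTiterGlo luminescence was read on parallel plates with a Tecan F500 reader. Each well's signal was normalised to the plate median in webcellHTS2 (additive, without log transformation). Values are the mean of two independent replicates.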

[2] = system: HCT116; experiment: as above; details: 5 µM; treatment time 24 h; reporter: TCF4/Wnt
Method in brief: as §1

[3] = system: SW480; experiment: as above; details: 5 µM; treatment time 24 h; reporter: 7TFP
Method in brief: as §1

[4] = system: DLD1; experiment: TCF/Wnt firefly luciferase reporter signal relative to plate median (fraction of plate median); higher = higher Wnt reporter signal; details: 5 µM; treatment time 24 h; reporter: 7TFP
Method in brief: as §1

[5] = system: SW480; experiment: as above; details: 5 µM; treatment time 24 h; reporter: 7TFP
Method in brief: as §1

SMILES | cell viability [1] | cell viability [2] | cell viability [3] | TCF/Wnt firefly luciferase reporter signal [4] | TCF/Wnt firefly luciferase reporter signal [5]
COc1ccc(CN(CCN(C)C)c2ccccn2)cc1 | 1.07 ± 0.057 | 1.01 ± 0.14 | 1.08 ± 0.021 | 0.96 ± 0.071 | 1.13 ± 0.014
CN1CC(=O)NC1=N | 1.02 ± 0.04 | 0.943 ± 0.021 | 1.02 ± 0.021 | 0.979 ± 0.059 | 0.935 ± 0.13
CC1(C)O[C@@H]2C[C@H]3[C@@H]4C[C@H](F)C5=CC(=O)C=C[C@]5(C)[C@@]4(F)[C@@H](O)C[C@]3(C)[C@]2(C(=O)CO)O1 | 0.955 ± 0.11 | 1 ± 0.093 | 0.975 ± 0.05 | 0.974 ± 0.032 | 0.944 ± 0.038
CC(C)(Oc1ccc(CCNC(=O)c2ccc(Cl)cc2)cc1)C(=O)O | 1.05 ± 0.014 | 1.06 ± 0.064 | 1 ± 0.069 | 0.919 ± 0.016 | 0.986 ± 0.02
NC[C@@H]1O[C@@H](O[C@H]2[C@H](O)[C@@H](O[C@H]3O[C@H](CO)[C@@H](O)[C@H](N)[C@H]3O)[C@H](N)C[C@@H]2N)[C@@H](O)[C@H](O)[C@H]1O | 0.986 ± 0.091 | 1.04 ± 0.014 | 0.94 ± 0.0042 | 1.02 ± 0.035 | 0.988 ± 0.031
COc1ccc2cc([C@H](C)C(=O)O)ccc2c1 | 1.02 ± 0.039 | 0.981 ± 0.083 | 1.045 ± 0.0071 | 0.969 ± 0.13 | 0.941 ± 0.065
CC(C)NCC(O)COc1ccc(COCCOC(C)C)cc1 (stereo not given) | 0.948 ± 0.017 | 0.99 ± 0.0057 | 0.933 ± 0.0028 | 1.03 ± 0.042 | 0.964 ± 0.066
Clc1ccc(CO/N=C(\Cn2ccnc2)c2ccc(Cl)cc2Cl)c(Cl)c1 | 0.9865 ± 0.0092 | 1.03 ± 0.035 | 0.9675 ± 0.0021 | 0.905 ± 0.056 | 0.823 ± 0.0092
CC(C)C1=C2[C@H]3CCC4[C@@H]5[C@H](O[C@@H]6OC[C@@H](O)[C@H](O[C@@H]4O)C65O)[C@]3(C)CC[C@@]2(C)CC1 (stereo not given in full) | 0.915 ± 0.067 | 0.862 ± 0.11 | 0.938 ± 0.011 | 0.873 ± 0.014 | 0.968 ± 0.045
COc1cc(OC)c2c(=O)c(-c3ccccc3)c(C)oc2c1OC | 1.07 ± 0.15 | 1.05 ± 0.078 | 1.01 ± 0.052 | 1 ± 0.069 | 0.9545 ± 0.00071
C=C1C2CC[C@@]3(C)[C@H](c4ccoc4)OC(=O)C[C@]13O[C@H]1CC(=O)C(C)(C)[C@H](C(O)C(=O)OC)[C@@]21C (stereo not given in full) | 0.97 ± 0.042 | 1.01 ± 0.087 | 0.991 ± 0.055 | 1.02 ± 0.11 | 1.02 ± 0.047
CC1/C(=N/O)C[C@@H]2C[C@H]1C2(C)C (stereo not given in full) | 1.07 ± 0.014 | 1.09 ± 0.014 | 1.02 ± 0.037 | 1.08 ± 0.042 | 0.919 ± 0.17
O=C(O)/C=C/c1ccc(O)c(O)c1 | 0.941 ± 0.046 | 1.05 ± 0.05 | 1.03 ± 0.081 | 0.983 ± 0.14 | 1.03 ± 0.035
O=C(O)C1CCCNC1 (stereo not given) | 0.994 ± 0.023 | 1 ± 0.071 | 0.948 ± 0.067 | 1.03 ± 0.065 | 0.938 ± 0.13
O.O.O.O.O=C([O-])CC(O)(CC(=O)[O-])C(=O)[O-].[Li+].[Li+].[Li+] | 0.955 ± 0.11 | 0.852 ± 0.086 | 0.966 ± 0.0028 | 0.844 ± 0.012 | 0.725 ± 0.14
C[C@H]1[C@H](C)CC[C@]2(C(=O)O)CC[C@]3(C)C(=CC[C@@H]4[C@@]5(C)C[C@@H](O)[C@H](O)[C@@](C)(CO)[C@@H]5[C@H](O)C[C@]43C)[C@H]12 | 1.01 ± 0.048 | 1.09 ± 0.099 | 0.985 ± 0.0085 | 0.919 ± 0.05 | 1.045 ± 0.0071
C=C[C@]1(C)C=C2C(=O)[C@@]3(O)OC(=O)[C@@]4(CCCC(C)(C)[C@H]34)[C@@]2(O)CC1 [Sphaeropsidin A] | 0.898 ± 0.16 | 0.973 ± 0.067 | 0.952 ± 0.015 | 0.938 ± 0.086 | 1.05 ± 0.19
Nc1nc2[nH]cnc2c(=S)[nH]1 | 0.706 ± 0.016 | 0.761 ± 0.037 | 0.828 ± 0.11 | 0.752 ± 0.033 | 0.799 ± 0.025
C[C@@H]1CCC[C@H](C)N1NC(=O)c1ccc(Cl)c(S(N)(=O)=O)c1 | 1.04 ± 0.068 | 0.9815 ± 0.00071 | 0.96 ± 0.0071 | 0.993 ± 0.0099 | 0.984 ± 0.052
CC(N)C(=O)OC(C)(C)Cc1ccc(Cl)cc1 (stereo not given) | 1.11 ± 0.042 | 1.15 ± 0.064 | 1.02 ± 0.036 | 0.945 ± 0.013 | 0.879 ± 0.1
CC(=O)O[C@@H]1C2=C(C)C=C(O2)[C@H]2O[C@]2(C)C[C@H]2C=C(C(=O)O2)[C@H](OC(C)=O)CC1[C@@]1(C)CO1 (stereo not given in full) [bipinnatin H] | 1.1 ± 0.13 | 1.08 ± 0.17 | 0.984 ± 0.023 | 0.897 ± 0.16 | 0.7915 ± 0.0021
Oc1c(I)cc(I)c2cccnc12 | 0.992 ± 0.11 | 0.931 ± 0.035 | 0.939 ± 0.016 | 0.928 ± 0.026 | 0.984 ± 0.14
C[C@](N)(Cc1ccc(O)cc1)C(=O)O [alpha-METHYL-L-TYROSINE] | 1.08 ± 0.11 | 1.07 ± 0.078 | 0.944 ± 0.016 | 0.896 ± 0.02 | 0.974 ± 0.11
c1ccc2c(CC3=NCCN3)cccc2c1 | 1.11 ± 0.035 | 1.09 ± 0.028 | 1.09 ± 0.035 | 1.07 ± 0.12 | 0.984 ± 0.11
CC(=O)NCCCCCC(=O)O | 0.987 ± 0.047 | 1.01 ± 0.027 | 1.035 ± 0.0071 | 1.01 ± 0.068 | 1.04 ± 0.07
CCN(CC)CCNC(=O)COc1ccc(OC)cc1 | 0.875 ± 0.03 | 0.928 ± 0.035 | 0.973 ± 0.038 | 1.09 ± 0.064 | 1.02 ± 0.029
CNCC[C@H](Oc1cccc2ccccc12)c1cccs1 | 1.03 ± 0.067 | 1.06 ± 0.021 | 1.05 ± 0.028 | 0.87 ± 0.023 | 0.97 ± 0.021
Cc1oc(=O)c2c(O)cccc2c1CO [8-Hydroxy-4-hydroxymethyl-3-methyl-isocumarin] | 0.926 ± 0.032 | 0.925 ± 0.027 | 0.98 ± 0.021 | 1.01 ± 0.13 | 0.993 ± 0.0099
CCOC(=O)C1=C[C@]2(CC)CCCN3CCc4c(n1c1ccccc41)[C@@H]32 | 0.916 ± 0.016 | 1.01 ± 0.088 | 0.995 ± 0.0071 | 1.02 ± 0.067 | 0.782 ± 0.079
COc1ccc(-c2cc(=O)c3cc(OC)ccc3o2)cc1 | 0.967 ± 0.031 | 0.964 ± 0.065 | 0.998 ± 0.059 | 1.17 ± 0.057 | 1.33 ± 0.014

Reference: the supplement of paper PMC6522484
